Shown are actives, neighbours in structure and some others; about 3.1% of the full set was active somewhere.
ABHD5-PLIN5 inh: ABHD5-PLIN5 protein interaction inhibition; Q00G26+Q8WTS1; Split G. princeps luciferase complementation, luminescence, 4 h; inhibition, % at 4 µM; hit rate 0.78% among 360,000; AID 602281;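 active = inhibition above the mean inhibition across every tested compound plus 3 SD, cut at about 22% in these data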;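 note: 0% = DMSO only wells and the 100% control is not disclosed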
KKLEB cytotox: reduces viability of KKLEB cystic fibrosis airway cells; KKLEB CF airway cells viability, ATPlite luminescence, overnight; stronger effect = lower value; cells stimulated with P. aeruginosa culture filtrate; AID 602141; hit rate 0.36% among 360,000; activity change (cytotoxicity), % at 5 µM;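 active = corrected activity change at or below -50% at 5 µM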
Peg3 prom inh: reduces Peg3 promoter-driven luciferase expression in HeLa | HeLa PEG-Prom luciferase reporter, luminescence, overnight | inhibition, % at 20 µM | hit rate 1.7% among 360,000;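 active = inhibition of at least 50% at 20 µM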
HIF-2a block: inhibitors of HIF-2a. 786-0 RCC cells HIF-2a reporter, luciferase luminescence, overnight. inhibition, % at 18.8 µM. hit rate 0.72% among 360,000. AID 624352;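 active = inhibition of the luminescence signal of 40% or more relative to plate controls, in a single-dose primary screen at 18.75 µM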
TRPM1 prom inh: MITF TRPM1 promoter inhibition in SK-MEL-5 cells | SK-MEL-5 TRPM1 promoter luciferase, 24 h | inhibition, % at 12.5 µM | hit rate 0.83% among 330,000;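 active = mean inhibition across replicates of 60% or more, whatever share of single replicates reaches that level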
CF NFkB inh: blocks PAF-induced NF-kB reporter in cystic fibrosis cells | inhibition, % at 5 µM | hit rate 0.86% among 360,000 | KKLEB NF-kB-GFP reporter, GFP fluorescence overnight;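 active = at least 50% inhibition at 5 µM, scaled per plate between neutral and stimulator controls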;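 note: PAF is a Pseudomonas aeruginosa culture filtrate used as stimulus; plate controls were PAF-stimulated DMSO wells for no effect and unstimulated DMSO wells for full effect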
ABHD5 PLIN5 conf: ABHD5-PLIN5 interaction inhibition, confirmed; shares compounds with ABHD5-PLIN5 inh; biochemical ABHD5-PLIN5 interaction, luminescence; inhibition, % at 4 µM; hit rate 67% among 2,200; AID 651612; in the data active = inhibition above about 23%;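 note: 0% = DMSO vehicle wells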
HNF4 split-luc: counter-screen for ABHD5-PLIN5 inhibitors: HNF4 split-luciferase; shares compounds with ABHD5-PLIN5 inh; HNF4 dimerization, luminescence, biochemical; inhibition, % at 4 µM; hit rate 77% among 2,200; AID 651674;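 active = mean inhibition across replicate wells exceeding the computed hit threshold, cut at about 13% in these data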;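 note: light from luciferase halves that rejoin when HNF4 fusion proteins dimerize; 0% = DMSO only wells and the 100% control is not given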
Target sequence (P41235 whole entry, looked up, the tested form may be a part): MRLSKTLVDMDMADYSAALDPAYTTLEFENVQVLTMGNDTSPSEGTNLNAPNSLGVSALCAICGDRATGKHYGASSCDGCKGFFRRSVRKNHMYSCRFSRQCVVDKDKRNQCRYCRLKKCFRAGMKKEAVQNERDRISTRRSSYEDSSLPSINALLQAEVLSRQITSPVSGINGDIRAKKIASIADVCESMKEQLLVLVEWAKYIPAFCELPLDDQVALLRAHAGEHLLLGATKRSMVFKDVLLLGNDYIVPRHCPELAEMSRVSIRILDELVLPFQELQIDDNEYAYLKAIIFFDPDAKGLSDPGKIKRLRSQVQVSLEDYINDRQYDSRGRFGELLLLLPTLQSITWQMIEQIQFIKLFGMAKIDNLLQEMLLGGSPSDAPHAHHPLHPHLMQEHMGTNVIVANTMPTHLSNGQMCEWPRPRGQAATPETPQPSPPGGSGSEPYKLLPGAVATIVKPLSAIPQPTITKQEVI
Numbers without * were called inactive.

Cc1ccc(NC(=O)C2CCN(S(=O)(=O)c3c(C)n[nH]c3C)CC2)c(C)c1 was read as ABHD5-PLIN5 inh -13, KKLEB cytotox -5, Peg3 prom inh 10, HIF-2a block 4, TRPM1 prom inh 0 and CF NFkB inh 2.
For Cn1c(CNC(=O)c2ccc3c(c2)OCO3)nnc1SCC(=O)Nc1ccccc1F the results were ABHD5-PLIN5 inh -1, KKLEB cytotox -19, Peg3 prom inh -11, HIF-2a block -27, TRPM1 prom inh 1 and CF NFkB inh 16.
`COc1ccc(NC(=O)C2Cc3c(-c4cccc(NC(C)=O)c4)ccnc3O2)cc1` (stereo not given) gave ABHD5-PLIN5 inh 2, KKLEB cytotox -17, Peg3 prom inh 4, HIF-2a block 12 and CF NFkB inh 10.
Screening O=C(On1c(-c2ccccc2)nc2ccccc2c1=O)c1ccco1 returned ABHD5-PLIN5 inh -3, KKLEB cytotox 12, Peg3 prom inh 27, HIF-2a block -5, TRPM1 prom inh 16 and CF NFkB inh 25.
CC(C)NC(=O)CN1C(=O)c2ccccc2S1(=O)=O was read as ABHD5-PLIN5 inh -5, KKLEB cytotox 2, Peg3 prom inh 0, HIF-2a block 4, TRPM1 prom inh -5 and CF NFkB inh 3.
`O=C1CCN(Cc2ccc(O)cc2)CCN1[C@H](CO)c1ccccc1` gave ABHD5-PLIN5 inh 47*, KKLEB cytotox 14, Peg3 prom inh 1, HIF-2a block 2, TRPM1 prom inh -4, CF NFkB inh -19, ABHD5 PLIN5 conf 4 and HNF4 split-luc 15*.
For Oc1ccc(N=Nc2ccccc2)o1 the results were ABHD5-PLIN5 inh 41*, KKLEB cytotox -21, Peg3 prom inh 38, HIF-2a block 16, TRPM1 prom inh 9, CF NFkB inh 95*, ABHD5 PLIN5 conf 66* and HNF4 split-luc 68*.
For CCOC(=O)Cc1csc(NC(=O)NC2(C(F)(F)F)Oc3ccccc3O2)n1 the results were ABHD5-PLIN5 inh 26*, KKLEB cytotox -1, Peg3 prom inh 15, HIF-2a block 21, TRPM1 prom inh 2, CF NFkB inh -14, ABHD5 PLIN5 conf 62* and HNF4 split-luc 91*.
Screening CC(=O)Nc1ccc(NC(=O)COC(=O)c2c(C)nn(-c3ccccc3)c2C)cc1 returned ABHD5-PLIN5 inh -2, KKLEB cytotox 8, Peg3 prom inh -16, HIF-2a block -37, TRPM1 prom inh 0 and CF NFkB inh -32.
`O=C1COc2ccc(S(=O)(=O)N3CCCCCC3)cc2N1` gave ABHD5-PLIN5 inh 3, KKLEB cytotox -9, Peg3 prom inh 7, HIF-2a block 13, TRPM1 prom inh 4 and CF NFkB inh 16.
For COc1cc(C(=O)OCC(=O)Nc2cc(C)on2)ccc1OCc1ccccc1Cl the results were ABHD5-PLIN5 inh 3, KKLEB cytotox -4, Peg3 prom inh -47, HIF-2a block -87, TRPM1 prom inh -42 and CF NFkB inh -2.
`O=C(/C=C/c1ccccc1)c1ccc(NC2=NCCCS2)cc1` gave ABHD5-PLIN5 inh 62*, KKLEB cytotox -22, Peg3 prom inh -131, HIF-2a block -177, TRPM1 prom inh -31, CF NFkB inh 19, ABHD5 PLIN5 conf 72* and HNF4 split-luc 62*.
For COc1cc(CNCCc2c[nH]c3ccccc23)ccc1OCc1ccccc1F the results were ABHD5-PLIN5 inh -6, KKLEB cytotox -18, Peg3 prom inh 7, HIF-2a block 6, TRPM1 prom inh 2 and CF NFkB inh 12.
Screening O=c1[nH][nH]c2c1[C@H](c1ccc(F)cc1)O[C@H](CCc1ccccc1)C2 returned ABHD5-PLIN5 inh 27*, HIF-2a block 15, ABHD5 PLIN5 conf 15 and HNF4 split-luc 36*.
For COc1ccc(/C=C2\CCC/C(=C\C=N\N(C)C)C2=O)cc1 the results were ABHD5-PLIN5 inh 36*, KKLEB cytotox 15, Peg3 prom inh -95, HIF-2a block -132, TRPM1 prom inh -11, CF NFkB inh -35, ABHD5 PLIN5 conf 36* and HNF4 split-luc 72*.
CSc1ncccc1C(=O)OC(C)C(=O)Nc1cccc(S(=O)(=O)N2CCOCC2)c1 (stereo not given) was read as ABHD5-PLIN5 inh -6, KKLEB cytotox -13, Peg3 prom inh 7, HIF-2a block 15, TRPM1 prom inh 1 and CF NFkB inh 4.
O=C(Oc1ccccc1/C=C\C(=O)c1cc2ccccc2o1)c1cccc(F)c1 was read as ABHD5-PLIN5 inh 32*, KKLEB cytotox 1, Peg3 prom inh -141, HIF-2a block -187, TRPM1 prom inh -13, CF NFkB inh 10, ABHD5 PLIN5 conf 99* and HNF4 split-luc 95*.
COc1ccc(OCC(=O)c2c[nH]c3ccccc23)cc1 was read as ABHD5-PLIN5 inh 2, KKLEB cytotox -7, Peg3 prom inh -173, HIF-2a block -168, TRPM1 prom inh -7 and CF NFkB inh 37.
For CCCC(=O)N(C1CC(C)C(C#N)(C#N)C1(C#N)C#N)N(C)C (stereo not given) the results were ABHD5-PLIN5 inh 36*, KKLEB cytotox 1, Peg3 prom inh 107*, HIF-2a block 86*, TRPM1 prom inh 83*, CF NFkB inh 11, ABHD5 PLIN5 conf 59* and HNF4 split-luc 101*.
CCC(=O)N(CCC(c1ccc(C)cc1)c1ccco1)Cc1ccco1 (stereo not given) was read as ABHD5-PLIN5 inh 26*, KKLEB cytotox -9, Peg3 prom inh -6, HIF-2a block 15, TRPM1 prom inh 1, CF NFkB inh -2, ABHD5 PLIN5 conf 17 and HNF4 split-luc 12.
For Cc1cc(Br)cn2c(Cc3ccccc3)c(-c3ccco3)nc12 the results were ABHD5-PLIN5 inh 30*, KKLEB cytotox -22, Peg3 prom inh -63, HIF-2a block -130, CF NFkB inh 35, ABHD5 PLIN5 conf 30* and HNF4 split-luc 45*.
COc1ccccc1N=CC=C1OC(C)(C)C(C)(C)O1 was read as ABHD5-PLIN5 inh 37*, KKLEB cytotox 0, Peg3 prom inh 15, HIF-2a block 15, TRPM1 prom inh -1, CF NFkB inh -11, ABHD5 PLIN5 conf -5 and HNF4 split-luc 10.
Screening Cn1ncc(C(N)=O)c1NC(=S)NC(=O)c1ccc(Br)o1 returned ABHD5-PLIN5 inh -3, KKLEB cytotox 3, Peg3 prom inh 5, HIF-2a block 13, TRPM1 prom inh 8 and CF NFkB inh 17.

Assay outcomes: PubChem, several laboratories
